Source: PubChem (National Center for Advancing Translational Sciences (NCATS))
AmpC detergent – inhibitors of E. coli AmpC beta-lactamase with detergent | P00811 | AmpC hydrolysis of nitrocefin, absorbance 480 nm, 0.01% Triton | Potency, µM (top dose mostly 114 µM), for the others: top-dose activity change, negative = inhibition, most hits filed as inhibitors | hit rate 0.041% among 370,000 | AID 485294;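 further: 0% = no-compound wells and -100% = no-enzyme wells; nearly all actives have a fitted effect of over 25% in size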
Target sequence (P00811 whole entry, looked up): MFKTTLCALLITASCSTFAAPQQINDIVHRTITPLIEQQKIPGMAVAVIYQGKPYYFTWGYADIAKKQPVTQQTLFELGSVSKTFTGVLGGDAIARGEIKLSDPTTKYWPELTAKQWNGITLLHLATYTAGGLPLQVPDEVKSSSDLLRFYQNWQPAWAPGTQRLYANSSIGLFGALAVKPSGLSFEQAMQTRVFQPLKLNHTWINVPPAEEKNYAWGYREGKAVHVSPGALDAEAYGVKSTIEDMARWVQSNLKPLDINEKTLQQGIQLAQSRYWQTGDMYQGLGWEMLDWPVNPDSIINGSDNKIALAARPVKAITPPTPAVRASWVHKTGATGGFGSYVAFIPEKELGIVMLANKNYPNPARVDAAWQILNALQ
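20 mM phosphate pH 7.0 + 0.01% (detergent screen) or 0.0001% Triton X-100; 5.3 nM AmpC reagent; cpd preinc 15 min RT; nitrocefin (800 uM stock) to start; A480 q20 s × 4 min; Activity was normalised to no-enzyme and no-compound control wells.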
Sm TGR inh – inhibitors of Schistosoma mansoni thioredoxin glutathione reductase; hit rate 3% among 360,000; purified TGR, DTNB reduction, TNB absorbance 405 nm; Potency, µM (series often up to 114 µM), inactives show at the top dose activity change, negative = inhibition, usual class: inhibitors; further: nearly all actives have a fitted effect of over 60% in size
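Kinetic colorimetric format: TGR-catalysed, NADPH-driven DTNB reduction monitored via TNB absorbance. Enzyme dispensed at 20 nM; compound exposure 15 min at room temperature before reaction start.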
AmpC no deterg – AmpC beta-lactamase inhibition without detergent; P00811; AmpC nitrocefin hydrolysis, absorbance 480 nm, 0.0001% Triton; Potency, µM (top dose mostly 57.1 µM), for the others: at the top dose activity change, negative = inhibition, most hits filed as inhibitors; hit rate 0.52% among 330,000;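 further: plate controls were no compound for no effect and no enzyme for full effect; nearly all actives have a fitted effect of over 20% in size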
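20 mM phosphate pH 7.0 + 0.01% (detergent screen) or 0.0001% Triton X-100; 5.3 nM AmpC reagent; cpd preinc 15 min RT; nitrocefin (800 uM stock) to start; A480 q20 s × 4 min; Activity was normalised to no-enzyme and no-compound control wells.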
Numbers without * were called inactive; ? = inconclusive; . = no result given; [ ] = remark or other dose. Compounds with a hit are over-represented: about 3.3% of the library has one in this group of screens. The call rests on the fitted dose curve; in most records, active means well fitted curve in the direction sought with a large enough effect; inconclusive means small, poorly fitted or top-dose-only effect, or another doubt; inactive means no such curve, though single readings can be large; an effect the other way counts as inactive or inconclusive. Unless noted, on the % scale 0 is the no-effect control and ±100 the full control effect; potency means the concentration at half of the fitted maximal effect.

SMILES | AmpC detergent | Sm TGR inh | AmpC no deterg
CCC(=O)Nc1ccccc1 | -7.1% | -21.8% | -15.9%
C#CCNC(=O)C1=C[C@H](c2ccc(C(F)(F)F)cc2)C[C@H](OCCCCO)O1 | 6.9% | 12.6µM* | 91.8%
CCN(CC)S(=O)(=O)c1ccc2c(c1)N(CC(=O)N1CCN(c3ccc(Cl)cc3)CC1)C(=O)CO2 | 1.1% | -0.3% | .
Cc1ccc(CNC(=O)CN2C(=O)CSc3ccc(S(=O)(=O)N(C)C)cc32)cc1 | 4.6% | 3.5% | .
CC1=C(C(=O)NCc2ccc(Cl)cc2)C2(CCC(C)CC2)OC1=O (stereo not drawn) | 0.9% | 9.2% | 35.8%
CC(=O)n1cc([C@@H]2C=C(C(=O)NCc3ccccc3)O[C@H](OCCCCO)C2)c2ccccc21 | -0.7% | 50.1µM* | 84.5%
COc1ccc(OC)c(C2CC(=O)N(c3cccc(C)c3)C3=C2C(=O)OC3)c1 (stereo not drawn) | -5.5% | -8.8% | .
CCc1ccccc1N1CSC2=C(C#N)C(c3ccccc3F)CC(=O)N2C1 (stereo not drawn) | 4.1% | 17.8µM* | -34.4%
COc1ccccc1CNc1cc(-c2ccccc2)nc2nncn12 | 1.9% | 35.5µM* | .
O=C(NCCc1nc2ccccc2[nH]1)/C(=C/c1ccc2c(c1)OCO2)NC(=O)c1ccccc1 | -11.6% | -11.2% | 10µM*
Cc1ccc(C)c(Nc2nn3c(=O)c4ccc(C(=O)NCc5cccs5)cc4nc3s2)c1 | -1.2% | 2.1% | .
COc1cc(Nc2ccc(S(N)(=O)=O)cc2)c([N+](=O)[O-])nc1[N+](=O)[O-] | -12.5% | 20µM* | -15.1%
COc1ccccc1S(=O)(=O)CC(O)COc1ccccc1Cl (stereo not drawn) | -2.7% | -23.7% | -13.6%
CC(=O)n1cc([C@H]2C=C(C(=O)NCc3ccccc3)O[C@@H](OCCCCO)C2)c2ccccc21 | 3.5% | ? | 97.5%
CC1=C(C(=O)NCc2ccccn2)C2(CCC(C)CC2)OC1=O (stereo not drawn) | ? | -2.2% | 2.82µM*
COc1ccc(C2CC(=O)N3CN(c4ccc(C)c(Cl)c4)CSC3=C2C#N)cc1 (stereo not drawn) | ? | 44.7µM* | -47.8%
COc1ccc2oc(=O)cc(CN3CCN(C(=O)c4ccccc4F)CC3)c2c1 | -1.8% | ? | .
COc1cccc(C(=O)N(Cc2ccco2)c2ccccn2)c1 | 5.4% | -19.3% | .
COc1ccccc1OCc1nc(C#N)c(NCc2ccc(C)cc2)o1 | -11.6% | -9.4% | .
CCOC(=O)C1=C(N)OC(CCl)=C(C#N)C1c1ccsc1 (stereo not drawn) | 3.5% | 12.6µM* | -13.3%
COc1ccc(CCNc2oc(COc3ccccc3F)nc2C#N)cc1OC | -5.5% | ? | -9.0%
NS(=O)(=O)c1ccc(Nc2ccc3nonc3c2[N+](=O)[O-])cc1 | 4.6% | 41.9% | -11.8%
CCOC(=O)C1=C(C)OC(N)=C(C#N)C1c1ccccc1 (stereo not drawn) | 1.1% | ? | -5.6%
N#Cc1nc(COc2ccccc2F)oc1NCCCn1ccnc1 | -5.0% | 25.1µM* | 9.4%
Cc1ccc(Cl)cc1N1CCN(C2(c3ccccc3)C(=O)c3ccccc3C2=O)CC1 | 20.9% | 7.1% | .
SMILES | AmpC detergent | Sm TGR inh | AmpC no deterg
Cc1cc(C)c(NC(=O)CCC(=O)N2Cc3ccccc3Oc3ncccc32)c(C)c1 | 2.9% | -0.6% | .
Cc1ccc(NC(=O)C2CCCN(S(=O)(=O)c3c(C)n[nH]c3C)C2)cc1C (stereo not drawn) | -0.3% | 8.2% | .
Cc1ccc(-c2nnc(SCC(=O)NCCC(C)C)nc2-c2ccc(C)cc2)cc1 | -2.1% | -1.7% | .
COc1ccc(CN2COc3ccc4c(-c5ccc(OC)cc5)cc(=O)oc4c3C2)cc1 | 15.6% | ? | .
COc1ccc(-n2nc(C(=O)NCCc3ccc(OC)c(OC)c3)c3c4ccccc4n(C)c3c2=O)cc1 | 0.2% | 0.1% | .
COc1ccc2nc3sc(C(=O)Nc4cc(Cl)c(OC)cc4OC)cc3cc2c1 | 5.9% | -9.7% | .
COc1ccc(CC(=O)Nc2ccc(-c3cn4ccccc4n3)cc2)cc1 | -9.7% | 20.3% | -12.1%
Cc1ccc([C@@H]2[C@@H]3C(=O)N(c4ccccc4)C(=O)[C@@H]3[C@]3(C)C(=O)N(Cc4ccccc4)CC(=O)N23)o1 | ? | -18.3% | 99.3%
O=C(N/C(C(=O)N1CCOCC1)=C(\Sc1ncccn1)c1ccccc1)c1ccccc1 | -8.9% | 39.8µM* | 19.9%
O=C(NCCc1c[nH]c2ccccc12)c1ccc2c(c1)OCO2 | -4.9% | 5.6% | -50.7%
CC(=O)n1cc([C@H]2C=C(C(=O)Nc3ccccc3)O[C@@H](OCCCCO)C2)c2ccccc21 | -7.0% | -10.0% | 158.6%
COC(=O)CSC1=C(C#N)C(c2ccc(C)o2)CC(=O)N1 (stereo not drawn) | -2.1% | 0.5%[57.1 µM] | -0.2%
CCN(CC)S(=O)(=O)c1ccc(N2CCOCC2)c(NC(=O)c2ccccc2)c1 | -13.4% | -9.0% | 22.3%
CCOC(=O)C1=C(C)OC(N)=C(C#N)C1c1ccoc1 (stereo not drawn) | -13.6% | 31.6µM* | -3.9%
Cc1cc(NC(=O)C2CCN(S(=O)(=O)c3cccc4nsnc34)CC2)ccc1Br | 3.2% | 1.2% | .
CCN(CC)C(=O)c1ccccc1NC(=O)c1cccc(S(=O)(=O)N2CCC(C)CC2)c1 | -1.5% | -2.4% | .
N#C/C(=C/c1ccc(-c2ccc(Br)cc2)o1)C(=O)NC1CCCCC1 | -12.2% | -4.0% | -23.9%
COc1cc(NC(=O)CCN2CCN(c3ccccc3)CC2)cc(OC)c1 | 0.6% | -2.3% | .
COc1cccc(N2CCN(c3ncnc4onc(-c5ccc(F)cc5)c34)CC2)c1 | -4.4% | 0.3% | .
CCOc1ccc(-c2nc(Cn3c(=O)cc(-c4ccccc4)c4c(C)nn(C)c43)c(C)o2)cc1OC | 12.3% | 6.2% | .
CN(C)C1CCN(Cc2cc(COCc3ccccc3)c3cccnc3c2O)C1 (stereo not drawn) | -10.8% | 14.1µM* | 28.8%
CCOC(=O)C1=C(c2ccccc2)OC(N)=C(C#N)C1c1ccc(Br)s1 (stereo not drawn) | -8.7% | 39.8µM* | -30.5%
CCCOc1ccc(C2C(=O)N(C3CCC(C)CC3)CC(=O)N2Cc2cccc(OC)c2)cc1OC (stereo not drawn) | 9.2% | 26.0% | .
O=S(=O)(c1ccc2c(c1)CCN2)N1CCCCCC1 | -0.2% | -3.5% | .
Cc1ccc(OCC(=O)Nc2nonc2-c2ccc(C)c(C)c2)cc1C | 25.9% | 4.4% | .
SMILES | AmpC detergent | Sm TGR inh | AmpC no deterg
CC(=O)c1ccc2c(c1)C1C=CCC1C(c1ccncc1)N2 (stereo not drawn) | -9.5% | ? | 81.1%
C#CCNC(=O)C1=C[C@H](c2csc3ccccc23)C[C@H](OCCCCO)O1 | 8.6% | 44.7µM* | 109.1%
CC(=O)c1cc(-c2ccccc2)n(CCC(=O)Nc2ccc(C(C)C)cc2)c1C | 4.3% | 5.4% | .
COc1ccccc1[As](=O)(O)CC(O)COc1ccc(Cl)cc1Cl (stereo not drawn) | ? | 39.8µM* | -7.5%
CCOC(=O)c1c(S(=O)(=O)NCC(=O)N(C)Cc2ccccc2)c(C)n(C)c1C | -2.1% | -4.1% | .
Cc1ccc(C(=O)Nc2cc(-c3cn4cccnc4n3)ccc2C)cc1C | 13.4% | -3.6% | .
N#CC(C#N)=C(C#N)c1ccc(Nc2ccccc2)cc1 | -13.5% | 2.82µM* | -29.4%
NS(=O)(=O)c1ccc(Nc2nc(-c3ccc(F)cc3)cs2)cc1 | 5.0% | 6.9% | -39.3%
Cc1cccc(-n2c(=O)c3ccccc3n(Cc3ccc(F)cc3)c2=O)c1 | 15.7% | 4.1% | .
COc1cccc(CSc2nc3cc(C(=O)NC4CCCC4)ccc3c(=O)n2Cc2ccccc2)c1 | 2.5% | -5.2% | .
O=C(Nc1ccc(-c2cn3ccccc3n2)cc1)c1cccs1 | -6.5% | -30.3% | 28.2µM*
CCOC(=O)C1=C(c2ccc(OC)cc2)OC(N)=C(C#N)C1c1cccnc1 (stereo not drawn) | 1.0% | 11.2µM* | -23.1%
CC1NC2(C(=O)N(Cc3ccccc3)c3ccccc32)C2C(=O)N(c3ccccc3)C(=O)C12 (stereo not drawn) | ? | -11.0% | 11.2µM*
